Most compounds without a hit are left out; they make up all but 9% or so of the library.
IMPase inh – qHTS Assay for Identifying the Cell-Membrane Permeable IMPase Inhibitors | inhibition (IP1 accumulation), % at 46.1 µM | 120,000 tested, under 10 active | CHO-M1 cells, IP1 accumulation, HTRF TR-FRET ratio | Inositol monophosphatase 1 (Rattus norvegicus), P97697 | AID 901, 2007; active means well fitted curve in the direction sought with a large enough effect in the signal ratio, not every such curve was filed as active; inconclusive means small, poorly fitted or top-dose-only effect, or a change in a side signal; inactive means no such curve, though single readings can be large or run the other way; the % refers to the signal ratio;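 further: cells stimulated with carbachol in lithium chloride buffer; plate controls were DMSO basal wells for no effect and reference inhibitor wells for full effect; higher means more IMPase inhibition seen as more IP1 and lower FRET ratio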
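CHO-M1, 2000 cells/well, cultured 16–30 h; cpd up to 46 uM; carbachol (50 uM solution, stimulation buffer w/ 50 mM LiCl, pH 7.4), 30 min 37C; IP-One TR-FRET, 10 min RT; Ex 320/Em 665, 620; Hill-fit AC50.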
ALDH1A1 inh – qHTS Assay for Inhibitors of Aldehyde Dehydrogenase 1 (ALDH1A1). Aldehyde dehydrogenase 1A1 (Homo sapiens), P00352. Purified ALDH1A1, NADH fluorescence, propionaldehyde substrate. Potency, µM (titrated, usually from 75.3 µM), without a hit: top-dose activity, negative = inhibition, most hits filed as inhibitors. 220,000 tested, 7.3% active;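 further: potency means the concentration at half of the fitted maximal effect; plate controls were no enzyme wells and a reference inhibitor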
Target sequence (P00352 whole entry, looked up): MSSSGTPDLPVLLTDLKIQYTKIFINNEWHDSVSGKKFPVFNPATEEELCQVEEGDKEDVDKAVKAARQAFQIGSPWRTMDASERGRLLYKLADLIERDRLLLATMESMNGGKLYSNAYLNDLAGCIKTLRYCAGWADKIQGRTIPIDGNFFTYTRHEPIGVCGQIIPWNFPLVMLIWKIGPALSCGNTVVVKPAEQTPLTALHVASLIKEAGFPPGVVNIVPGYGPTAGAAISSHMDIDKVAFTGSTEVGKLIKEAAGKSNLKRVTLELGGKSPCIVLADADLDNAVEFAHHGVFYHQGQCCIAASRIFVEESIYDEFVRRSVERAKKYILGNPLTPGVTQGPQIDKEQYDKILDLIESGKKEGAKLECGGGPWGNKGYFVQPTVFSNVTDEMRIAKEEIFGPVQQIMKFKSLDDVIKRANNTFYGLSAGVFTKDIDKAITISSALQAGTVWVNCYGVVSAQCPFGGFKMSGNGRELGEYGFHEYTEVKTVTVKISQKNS
HPGD inh – qHTS Assay for Inhibitors of HPGD (15-Hydroxyprostaglandin Dehydrogenase); 15-hydroxyprostaglandin dehydrogenase [NAD(+)] (Homo sapiens), P15428; purified HPGD, NADH fluorescence kinetic, PGE2 substrate; Potency, µM, for the others: top-dose activity change, negative = inhibition, usual class: inhibitors; 150,000 tested, 4.3% active; AID 894, 2007; further: potency means the concentration at half of the fitted maximal effect
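NADH formation kinetics: reaction with 30 uM PGE2 and 1 mM NAD+ (final), 20 nM enzyme, Tris-HCl pH 8 with Tween 20, after 15 min compound preincubation at room temperature. Fluorescence change, last versus first of five reads.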
Starred values were filed as active, the others as inactive; ? = inconclusive; / = no result given; [ ] = remark or other dose. Unless noted, the call rests on the fitted dose curve; in most records, active means well fitted inhibition curve with a large enough effect (not every such curve was filed as active); inconclusive means small, poorly fitted or top-dose-only effect, or another doubt; inactive means no such curve, though single readings can be large or run the other way. Unless noted, on the % scale 0 is the no-effect control and ±100 the full control effect.

SMILES	IMPase inh	ALDH1A1 inh	HPGD inh
O=C(O)CCC(=O)Nc1ccccc1C(=O)N1CCN(c2ccc(Cl)cc2)CC1	/	6.2%	/
C=CCn1c(C)cc(C2=NNC(=NC(C)(C)C)SC2)c1C	/	?	-17.6%
COc1ccc(/C=C2/N=C3CCCCCN3C2=O)cc1OC	8.7	28.2µM*	-9.8%
S=C(Nc1ccccc1)N1CCn2c1nc1ccccc12	7.7	-9.0%	15.8µM*
CCCCCn1c(=N)c(S(=O)(=O)c2ccccc2)cc2c(=O)n3cccc(C)c3nc21	5.5	/	/
Cc1nn(Cc2ccccc2)c(C)c1NC(=O)CCCn1nc([N+](=O)[O-])c(Cl)c1C	0.3	?	-16.2%
O=C(N/N=C/C(Br)=C\c1ccccc1)c1ccc2nc[nH]c2c1	/	?	-27.1%
CCOC(=O)c1c(NC(=O)CN2CCN(C(=O)c3ccco3)CC2)sc(C(N)=O)c1C	/	-2.7%	/
CCS(=O)(=O)Nc1ccc(C2=NN(C(=O)c3ccco3)C(c3ccc(C)cc3)C2)cc1 (stereo not given)	5.7	?	?
CC(C)C(=O)NCCCc1ccccc1	?	6.1%	-15.0%
CCN(CC)CC(=O)NC12CC3CC(CC(C3)C1)C2	0.1	7.2%	-21.8%
O=C(CN1CCN(S(=O)(=O)c2ccccc2F)CC1)Nc1ccccc1C(=O)c1ccccc1	/	2.82µM*	/
Cc1ccc(CCCOC(=O)CN2CCCCC2)cc1	/	6.2%	/
COc1cc(-n2nnnc2SC)c(OC)cc1Cl	/	-7.7%	/
CCOc1ccc(C2N(c3ccc(F)cc3)C(=O)C3CCCN32)cc1OC (stereo not given)	3.4	-1.9%	-7.3%
CC(=O)NC1=NN(c2ccccc2)C(=O)C1	6.4	2.3%	-9.4%
Fc1ccc([C@H]2CCNC[C@H]2COc2ccc3c(c2)OCO3)cc1	14.3	?	-4.1%
Cc1nn2c(CN(C(=O)CN3CCOCC3)c3ccccc3)nnc2c2ccccc12	1.1	17.8µM*	-3.3%
COc1cc(OC)cc(C(=O)NC(=S)Nc2cccnc2)c1	-10.6	?	-7.1%
COc1ccc2nc(SCc3nc(N)nc(Nc4ccccc4)n3)[nH]c2c1	23.2	7.94µM*	-19.2%
Cc1oc2c(cc(NS(=O)(=O)c3ccc(F)cc3)c3ccccc32)c1C(=O)OCc1ccccc1	-3.5	/	/
CCC#CCOCC(=O)Nc1ccccc1	/	?	-11.6%
CCSC1(SCC)N=C(N)C2(C#N)C(c3ccc(OC)c(OC)c3OC)C12C#N (stereo not given)	6.0	?	8.91µM*
S=c1[nH]nc(-c2ccc(Cl)cc2Cl)n1Cc1ccccc1	/	31.6µM*	15.8µM*
CCCOC(=O)c1c(NC(=O)C2CCCO2)sc(C(=O)OC)c1C (stereo not given)	/	2µM*	10µM*
SMILES	IMPase inh	ALDH1A1 inh	HPGD inh
C[C@H](O)[C@@H]1C(=O)N2C(C(=O)O)=C(SCCN=CN)C[C@@H]12	-5.0[20.6 µM]	-2.1%[20.9 µM]	-9.9%
CN(C)/C=N/c1sc2c(c1C#N)CCCC2	/	2µM*	/
CC1(O)CC2C(CC1O)C2(C)C (stereo not given)	/	3.0%	-8.5%
CCOc1ccc(C(=O)CC(Sc2ccc(C)cc2)C(=O)O)cc1 (stereo not given)	/	1.58µM*	/
O=S(=O)(Cc1ccccc1Cl)CC(O)COc1ccccc1Cl (stereo not given)	-4.1	-3.9%	11.2µM*
O=C(c1cc2ccccc2oc1=O)N1CCN(c2ncccn2)CC1	-2.4	17.4%	-11.5%
O=C(CCC1CCCCC1)Nc1ccccc1-c1ccccc1	-3.8	?	-15.7%
O=C(COc1ccccc1-c1ccccc1)N/N=C/c1ccccn1	/	-4.1%	/

Screening results: PubChem, National Center for Advancing Translational Sciences (NCATS)
